Bioassay records deposited in PubChem BioAssay by PCMD.
Mtb RmlCD inh: blocks M. tuberculosis RmlC and RmlD coupled enzymes; P9WH09+P9WH11; RmlC+RmlD coupled enzyme assay, percent inhibition; primary screen in compound mixtures; inhibition, % at 3.6 µM; 0.03% of 160,000 active; in the data active means inhibition mostly above about 34%, no sharp cut-off
Target sequence (P9WH09 whole entry, looked up): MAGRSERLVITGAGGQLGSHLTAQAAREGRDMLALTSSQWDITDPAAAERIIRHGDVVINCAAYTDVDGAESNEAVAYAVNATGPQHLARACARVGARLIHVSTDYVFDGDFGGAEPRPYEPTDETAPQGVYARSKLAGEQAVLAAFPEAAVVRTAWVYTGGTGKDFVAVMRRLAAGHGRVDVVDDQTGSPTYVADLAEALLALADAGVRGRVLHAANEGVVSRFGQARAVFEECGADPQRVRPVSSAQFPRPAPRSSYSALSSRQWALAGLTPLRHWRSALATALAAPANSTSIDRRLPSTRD
Target sequence (P9WH11 whole entry, looked up): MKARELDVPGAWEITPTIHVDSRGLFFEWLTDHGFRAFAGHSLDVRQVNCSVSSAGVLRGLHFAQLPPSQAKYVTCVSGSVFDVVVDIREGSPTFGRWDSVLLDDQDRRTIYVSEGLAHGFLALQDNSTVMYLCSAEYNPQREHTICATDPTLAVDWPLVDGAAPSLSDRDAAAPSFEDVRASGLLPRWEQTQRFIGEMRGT
* = called active by the depositor. Shown is part of a subset that was picked to be rich in hits.

SMILES	Mtb RmlCD inh
Cc1nn(C(C)C(=O)N2CCOCC2)c(C)c1[N+](=O)[O-] (centres undefined)	74.4
COc1cccc(/C=N/n2nnc3c(cnn3-c3ccccc3)c2=O)c1	-2.8
CC(C(=O)NCCC1=CCCCC1)c1ccc([N+](=O)[O-])cc1 (centres undefined)	-9.0
COc1ccccc1-c1ccc(/C=C2\C=CC(=O)O2)o1	6.4
CC(C)Cn1c2c(c(O)c(C(=O)Nc3nc4ccccc4s3)c1=O)CCCC2	82.1*
CCn1cc(NC(=O)CCl)c(C)n1	6.2
COc1cccc(NC(=O)CSc2nc3ccsc3c(=O)n2-c2ccc(C(=O)O)cc2)c1	-14.2
O=C(N/N=C/c1ccc(F)c(F)c1)c1cc2c(s1)-c1ccccc1CC2	15.7
CC(CCCC(C)(C)O)NC(=O)c1cc(COc2ccc3ncccc3c2)on1 (centres undefined)	-0.4
CC(C)Oc1ccc2c3c(c(=O)oc2c1)CCC3	-13.6
O=C(O)c1ccc(-c2nc3ccccc3[nH]2)cc1	95.3*
CCOC(=O)c1sc(NC(=O)c2ccccc2OCC)nc1C	-12.1
CC/C(C)=N/Oc1nc(C)cc(C)n1	10.1
COC(CNC(=O)c1coc2nc3ccccc3nc12)OC	73.9*
CNC(=O)c1cc2c(s1)-c1ccccc1CC2	56.9*
Cc1noc(C)c1C(=O)N1CCC(C(=O)c2ccccc2)CC1	-8.6
CCc1ccc(/C=N\n2cnnc2)cc1	7.4
Cc1ccc(C(=O)NN(CCC(=O)NC(C)(C)C)C2=NS(=O)(=O)c3ccccc32)cc1	5.1
CNC(=O)COC(=O)c1cc(-c2ccco2)nc2ccccc12	37.1*
CC(C)CC(C(=O)Oc1ccc2c3c(c(=O)oc2c1)CCC3)N1C(=O)c2ccccc2C1=O (centres undefined)	54.5*
Cc1nc2c(c(=O)n1CCC1=CCCCC1)c1nc3ccccc3nc1n2/N=C/c1ccccc1	33.7*
NC(=O)C(=CNc1nc(-c2ccc(Cl)c(Cl)c2)cs1)C(N)=O	9.7
O=C(O)C[C@@H]1C(=O)O[C@@H]2C(COC(=O)c3cc(O)c(O)c(O)c3)O[C@@H](OC(=O)c3cc(O)c(O)c(O)c3)[C@@H](OC(=O)c3cc(O)c(O)c4c3[C@H]1[C@H](O)C(=O)O4)[C@H]2OC(=O)c1cc(O)c(O)c(O)c1 (some centres undefined)	0.9
CNC(=O)c1cc(C)c(-c2ccccc2)s1	-4.2
CCN(CC)C(=O)COC(=O)c1cc(-c2ccco2)nc2ccccc12	3.7
SMILES	Mtb RmlCD inh
COCCn1c(=N)c(C(=O)NCCc2ccc(OC)cc2)cc2c(=O)n3cccc(C)c3nc21	10.6
CCOC(=O)Cc1nc(-c2ccc(Cl)cc2)n[nH]1	-13.9
O=C(O)/C=C/C(=O)N1CCN(c2cccc(Cl)c2)CC1	-12.4
O=C(NNC(=O)c1cc(-c2ccco2)nc2ccccc12)c1ccccc1	39.9
Nc1cc(Cl)nnc1Cl	3.2
O=C(CN1CCN(Cc2cccc(Cl)c2)C1=O)NCc1cccs1	0.9
COc1cccc(C2SCC(=O)N2c2ccc(Br)cc2)c1OC (centres undefined)	-10.3
Cc1ccc(S(=O)(=O)NC(CC(C)C)C(=O)Oc2ccc3c4c(c(=O)oc3c2)CCC4)cc1 (centres undefined)	7.0
CC(C)c1ccccc1NC(=O)C1CN(S(=O)(=O)c2ccccc2)CCN1S(=O)(=O)c1ccccc1 (centres undefined)	-4.6
O=C1CCC/C(=N\NC(=O)c2ccc(CSc3cccc4cccnc34)cc2)C1	-12.3
COc1ccc(-c2c(C)oc3c(CN4CCN(CCO)CC4)c(O)ccc3c2=O)cc1OC	-0.9
COc1ccc(C2=CC(=O)C=CC2=O)cc1	-11.3
Clc1ccc(-c2cn3nc4c(nc3n2)CCCC4)cc1	-13.4
Fc1ccc(-c2nc3ccccc3[nH]2)cc1	10.3
Cc1nc2ccccc2c(=O)n1NC(=O)c1c(O)c2c(n(CC(C)C)c1=O)CCCC2	43.7
CCc1ccc(-c2cn3nc(-c4ccccc4)cnc3n2)cc1	70.3*
COC(CNC(=O)c1ccc2nc(-c3ccccc3)c(-c3ccccc3)nc2c1)OC	-15.4
COc1ccc(-c2[nH]ncc2CN2CCC(N3CCSCC3)CC2)cc1F	-13.0
NNC(=O)C(Cc1c[nH]c2ccccc12)NC(=O)c1ccccc1 (centres undefined)	8.4
CCOC(=O)CNc1c(-c2ccc(F)cc2)nc2cnccn12	50.8*
Cc1ccc2cc(C)c3nnc(SCc4ccc(C(=O)O)cc4)n3c2c1C	9.7
O=S(=O)(Nc1nc2ccccc2nc1NCC1CCCO1)c1cc(Cl)ccc1Cl (centres undefined)	-15.9
O=c1[nH]c(/C=C/c2ccc(Br)cc2)nc2c1cnn2-c1ccccc1	-6.5
CCc1ccc(-c2cn3c(n2)SCC3)cc1	3.7
COc1ccccc1-c1c(C)oc2c(CN3CCN(CCO)CC3)c(O)ccc2c1=O	56.3*
SMILES	Mtb RmlCD inh
CCOC(=O)c1sc(Nc2ccc(F)cc2)nc1C	-11.7
COc1cccc(/C=C/c2nc3c(cnn3-c3ccccc3)c(=O)[nH]2)c1	35.4*
CCCn1cnc2c(c1=O)c1nc3ccccc3nc1n2CCC1=CCCCC1	-10.1
Cc1ccc(N2CC(=O)Nc3c(oc4nc(-c5ccccc5)cc(C)c34)C2=O)cc1	-6.8
CCOc1ccccc1N1CCN(C(=O)c2csc(C)c2CC)CC1	-4.0
CCNC(=O)c1cc2c(=O)n3cccc(C)c3nc2n(Cc2ccc(C)cc2)c1=N	56.5*
CC(=O)Nc1c(-c2ccc(F)cc2)nc2ccccn12	21.0
Cc1cccn2c(=O)c3cc(C(=O)NC(C)C)c(=N)n(Cc4ccncc4)c3nc12	6.4
CCOCC(=O)Nc1cc(C)on1	3.7
COc1ccc(-n2c(SCc3cn4c(C)cccc4n3)nc3ccccc3c2=O)cc1OC	12.5
O=C(Nc1ccc(SC(F)(F)F)cc1)c1ccccn1	6.4
Cc1cc(Cl)ccc1OCC(=O)NN1C(=O)C2C3C=CC(C3)C2C1=O (centres undefined)	5.1
CCOC(=O)c1sc(Nc2nc3c(OC)cccc3s2)nc1C	73.8*
CC(=O)c1cn(S(=O)(=O)c2ccccc2)c2ccccc12	-10.6
COc1ccccc1Oc1c(C)oc2c(CN3CCOCC3)c(O)ccc2c1=O	10.6
CSc1nc(N)n2nc(-c3ccc(Cl)cc3)cc2n1	2.1
C/C(=N\Nc1ccc2nncn2n1)c1ccc(Cl)s1	33.1
CC(=O)N(C(C)=O)S(=O)(=O)c1ccc(N=NN2CCCCC2)cc1	0.0
O=C(Oc1ccc2c3c(c(=O)oc2c1)CCCC3)c1ccco1	10.2
Cc1ccc(C(C(=O)Nc2ccc3c(c2)OCO3)N(C)C(=O)Cc2c[nH]c3ccccc23)cc1 (centres undefined)	11.3
CCC(NC(=O)OC(C)(C)C)C(=O)Oc1ccc2c3c(c(=O)oc2c1)CCC3 (centres undefined)	7.3
CC[C@@H](NS(=O)(=O)c1ccc(C)cc1)C(=O)Oc1ccc2c3c(c(=O)oc2c1)CCC3	45.5*
Nc1ccc(-c2nc3ccccc3[nH]2)cc1	3.8
CCCn1c2c(c(O)c(C(=O)Nc3nc4ccccc4s3)c1=O)CCCC2	1.4
O=C(/C=C/c1ccccc1)CC(=O)c1ccccc1O	-15.8
CN(C)/C=N/C1=C(C#N)C(c2cccs2)c2ccc3ccccc3c2O1 (centres undefined)	10.6
O=C(NCC1CCCO1)c1coc2nc3ccccc3nc12 (centres undefined)	-4.8
CCOCCCn1c(C)nc2c(c1=O)c1nc3ccccc3nc1n2CCC1=CCCCC1	1.4
CC(=O)c1nc(-c2ccccc2)sc1C	11.7
COc1ccc(-c2nc3cnccn3c2Nc2ccc(C)cc2)cc1	11.7
